Data reported in PubChem BioAssay (NCATS).
Where “and” joins values, the source holds several entries; their conditions need not be identical. Equal entries are not always repeated. Inconclusive results are not listed. Calls of active or inactive are those of the source. Unless noted, the call rests on the fitted dose curve; in most records, active means well fitted curve in the direction sought with a large enough effect; inconclusive means small, poorly fitted or top-dose-only effect, or another doubt; inactive means no such curve, though single readings can be large; an effect the other way counts as inactive or inconclusive.

Tests used:
[1] = Cell Viability - BJ (AID 421; calls by dose curve;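 further: potency means the concentration at half of the fitted maximal effect; cells exposed to compound for 40 hours at 37 °C before readout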); conditions: BJ fibroblast viability, qHTS
How it was run: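 Normal human BJ foreskin fibroblasts, 1500/well in complete medium, treated 40 hr at 37 °C. Cellular ATP by CellTiter-Glo luminescence; normalized to DMSO and 100 uM tamoxifen, AC50 from Hill fit.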

[2] = Cell Viability - SK-N-SH (AID 435; calls by dose curve;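 further: potency means the concentration at half of the fitted maximal effect; compound exposure lasted 40 h at 37 °C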); conditions: SK-N-SH neuroblastoma cell viability qHTS
How it was run: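 Human neuroblastoma line, 40 h exposure at 37 °C, ATP quantified via luciferase luminescence; DMSO and 100 uM tamoxifen define 0 and 100% inhibition for AC50 fitting.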

[3] = molecular target: Mitogen-activated protein kinase 10 (Mus musculus) (UniProt Q61831); assay: JNK3 AlphaScreen Assay (AID 530; active means well fitted curve in either direction with a large enough effect, not every such curve was filed as active;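 further: kinase came from lysate of stimulated human HepG2 cells; signal reports phosphorylation of biotinylated GST-cJun 1-79 at Ser73 with 10 µM ATP; on the % scale 0 is the no-effect control and ±100 the full control effect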); conditions: JNK3 lysate, c-Jun phosphorylation; series mostly up to 57.1 µM
How it was run: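 Activity was read by AlphaScreen after JNK3-containing HepG2 lysate (cytokine pre-activated) phosphorylated biotinylated GST-cJun with 10 uM ATP at room temperature. Phospho-Ser73 cJun antibody with Protein-A acceptor beads provided detection.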

[4] = Cell Viability - NIH 3T3 (AID 541); conditions: NIH 3T3 cell viability, qHTS; activity change, negative = cytotoxicity: at 92.2 µM (top of the series);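 further: cells exposed to compound for 40 hours; plate controls were DMSO alone for no effect and tamoxifen positive control for full effect; nearly all actives have a fitted effect of over 25% in size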
How it was run: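 Cells seeded at 1000/well, rested 5 hr at 37 °C, then dosed and incubated 40 hr at 37 °C. CellTiter-Glo added, 20 min room temperature, luminescence read. AC50 by Hill fit.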

[5] = Cell Viability - Mesenchymal (AID 546); conditions: mesenchymal cells viability, qHTS; activity change, negative = cytotoxicity: at 91.7 µM (top of the series);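 further: cells exposed to compound for 40 hours before reading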
How it was run: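 Human renal mesenchymal cells (glomerulus-derived), 1000 cells/well, 5 hr 37 °C pre-incubation; compound 40 hr, 37 °C; CellTiter-Glo, 20 min RT; luminescence; AC50 via Hill equation.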

[6] = Cellular Toxicity (caspase-3) HepG2 (AID 654); conditions: HepG2 caspase-3 activation, luminescence, 0% = DMSO only, 100% = tamoxifen; series mostly up to 92.2 µM;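 further: cells exposed to compound for 16 hours before reading; 0% = DMSO alone and 100% = caspase signal from 100 µM tamoxifen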
How it was run: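 Caspase 3/7 activation in HepG2 is measured as rising luminescence after a 16 hr treatment at 37 °C. Values are scaled between DMSO basal and 100 uM tamoxifen, and AC50 is fitted with the Hill equation.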

[7] = Cellular Toxicity (caspase-3) HUV-EC-C (AID 656); conditions: HUV-EC-C cells, caspase-3 activation (apoptosis), vehicle = 0, 100 µM tamoxifen = 100%; series mostly up to 92.2 µM
How it was run: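 Concentration-dependent caspase 3/7 induction was assessed in HUV-EC-C cells exposed for 16 hours. Data scaled between DMSO and tamoxifen (100 uM) controls.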

[8] = Cellular Toxicity (caspase-3) BJ (AID 658); conditions: BJ fibroblasts, luminescence, normalized: DMSO 0%, staurosporine 100%; series mostly up to 91.7 µM
How it was run: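 qHTS, BJ fibroblasts, 1000 cells/well; 5 hr preincubation, 16 hr compound, 37 °C; Caspase-Glo 3/7 reagent, 1 hr RT; luminescence. DMSO = 0%, 10 uM staurosporine = 100%. Hill-equation AC50.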

[9] = Cellular Toxicity (caspase-3) MRC-5 (AID 659); conditions: MRC-5 cells, luminescence, normalized: DMSO 0%, 10 µM staurosporine 100%; series mostly up to 91.7 µM
How it was run: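 MRC-5 fibroblasts, 1500/well; 16 h cpd, 37 °C; Caspase-Glo 3/7, 1 h RT; lumi read. Norm: DMSO = 0%, 10 uM staurosporine = 100%. Hill-fit AC50 from qHTS conc-response.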

[10] = Cellular Toxicity (caspase-3) Mesangial (AID 660); conditions: mesangial cells, normalized: DMSO 0%, 100 µM tamoxifen 100%; series mostly up to 91.7 µM;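 further: combined caspase 3 and 7 activity read by Caspase-Glo luminescence; cells exposed to compound for 16 h before the caspase read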
How it was run: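 Seed cells derived from normal human renal glomeruli, incubate 5 h, add compounds across concentrations and incubate 16 h at 37 °C. Caspase 3/7 activation is then quantified by luciferase light, with AC50 derived by Hill modeling.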

[11] = Cellular Toxicity (caspase-3) Hek293 (AID 664); conditions: HEK293 caspase-3 activation, DMSO = 0%, 100 µM tamoxifen = 100%; series mostly up to 92.2 µM;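 further: cells exposed to compound for 16 h at 37 °C before readout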
How it was run: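 qHTS, HEK293 (human embryonic kidney), 16 h cpd exposure in complete medium. Caspase-3/7 activation = luminescence increase; normalized to DMSO/100 uM tamoxifen; Hill-fit AC50.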

[12] = MultiTox-Fluor Cytotoxicity Assay - LYMP1-003 - Live Cells (AID 962); conditions: LYMP1-003 lymphoblastoid cells, MultiTox-Fluor live-cell protease fluorescence; series mostly up to 92.2 µM;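 further: cells exposed to compound for 16 hours at 37 °C; 0% = DMSO only and full loss = 92 µM tetraoctylammonium bromide; cytotoxic hits lower the live-cell protease signal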
How it was run: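 Acute cytotoxicity is scored as a drop in live-cell protease activity in human lymphoblastoid LYMP1-003 cells after 16 hr compound exposure at 37 C. AC50 values come from Hill-equation modelling of concentration-response data.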

[13] = Cell Viability - LYMP1-003 - Assay at 40 hr (AID 964); conditions: LYMP1-003 lymphoblastoid viability; series mostly up to 92.2 µM; further: on the % scale 0 is the no-effect control and ±100 the full control effect; nearly all actives have a fitted effect of over 60% in size
How it was run: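 Luminescent ATP signal (CellTiter-Glo) served as the viability read-out after 40 hr compound treatment of human lymphoblastoid LYMP1-003 cells at 37 C. Decreases in ATP were fitted with the Hill equation to give AC50.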

[14] = Cell Viability - LYMP2-011 (AID 969); conditions: LYMP2-011 lymphoblastoid cells viability; series mostly up to 92.2 µM;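 further: 0% = DMSO only and full inhibition = 92 µM tetraoctylammonium bromide; nearly all actives have a fitted effect of over 60% in size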
How it was run: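 In this qHTS cytotoxicity format, compounds are tested across concentrations on human lymphoblastoid cells in complete medium for 24 hours at 37 C. Viability is taken as cellular ATP measured by luciferase luminescence.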

[15] = Cell Viability - LYMP2-013 (AID 970); conditions: LYMP2-013 lymphoblastoid cells viability; series mostly up to 92.2 µM;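 further: cells exposed to compound for 24 h at 37 °C; 0% = DMSO only and full inhibition = tetraoctylammonium bromide control; nearly all actives have a fitted effect of over 55% in size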
How it was run: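 Cytotoxicity is scored as a concentration-dependent drop in intracellular ATP in human lymphoblastoid cells after 24 hr compound exposure at 37 C. ATP is quantified by luciferase luminescence, and AC50 values come from Hill-equation modeling.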

[16] = Cell Viability - LYMP2-017 (AID 972); conditions: LYMP2-017 lymphoblastoid cell viability; series mostly up to 92.2 µM; further: on the % scale 0 is the no-effect control and ±100 the full control effect; nearly all actives have a fitted effect of over 55% in size
How it was run: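 Cytotoxicity is scored as a concentration-dependent drop in cellular ATP in a human lymphoblastoid line after 24 hr treatment at 37 C. Values are AC50s from Hill-equation modelling.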

[17] = Cell Viability - LYMP2-010 (AID 981); conditions: LYMP2-010 lymphoblastoid cell viability, qHTS; series mostly up to 92.2 µM; further: on the % scale 0 is the no-effect control and ±100 the full control effect; nearly all actives have a fitted effect of over 55% in size
How it was run: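 Steps: seed 2500 LYMP2-010 cells per well; incubate 5 hr at 37 C; add compound; incubate 24 hr at 37 C; add CellTiter-Glo, wait 30 min at room temperature; read luminescence. Concentration-response fitted to Hill equation for AC50.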

[18] = Cell Viability - LYMP2-012 (AID 982); conditions: LYMP2-012 lymphoblastoid cell viability qHTS; series mostly up to 92.2 µM;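 further: cellular ATP by luciferase luminescence where a drop means cytotoxicity; cells exposed to compound for one day before reading; 0% = DMSO only and full loss = 92 µM tetraoctylammonium bromide; nearly all actives have a fitted effect of over 55% in size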
[19] = qHTS Assay for Identification of Small Molecule Inducers of Hypoxia Response (AID 2120; active means well fitted curve in the direction sought with a large enough effect in the signal ratio, with a control signal flat, not every such curve was filed as active; the % refers to the signal ratio; further: 0% is about no effect); conditions: hypoxia response reporter cells, beta-lactamase ratio readout; series mostly up to 104 µM
How it was run: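 Cell-based qHTS for reporter induction: hypoxia response element controlled beta-lactamase in ME-180 cells. Compounds incubated 17 h at 37 degrees C; activity from blue/green (460/530 nm) ratio, inducers ranked by AC50.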

[20] = molecular target: Peroxisome proliferator-activated receptor alpha (Homo sapiens) (UniProt Q07869); assay: qHTS assay for small molecule agonists of the peroxisome proliferator-activated receptor alpha (PPARalpha) signaling pathway (AID 651778); conditions: PathHunter PPARalpha complementation, chemiluminescence, 6 h; max response: active compounds read high; further: % of control where 0% means no effect
Sequence of Peroxisome proliferator-activated receptor alpha (Homo sapiens) (Q07869 whole entry, looked up, the tested form may be a part): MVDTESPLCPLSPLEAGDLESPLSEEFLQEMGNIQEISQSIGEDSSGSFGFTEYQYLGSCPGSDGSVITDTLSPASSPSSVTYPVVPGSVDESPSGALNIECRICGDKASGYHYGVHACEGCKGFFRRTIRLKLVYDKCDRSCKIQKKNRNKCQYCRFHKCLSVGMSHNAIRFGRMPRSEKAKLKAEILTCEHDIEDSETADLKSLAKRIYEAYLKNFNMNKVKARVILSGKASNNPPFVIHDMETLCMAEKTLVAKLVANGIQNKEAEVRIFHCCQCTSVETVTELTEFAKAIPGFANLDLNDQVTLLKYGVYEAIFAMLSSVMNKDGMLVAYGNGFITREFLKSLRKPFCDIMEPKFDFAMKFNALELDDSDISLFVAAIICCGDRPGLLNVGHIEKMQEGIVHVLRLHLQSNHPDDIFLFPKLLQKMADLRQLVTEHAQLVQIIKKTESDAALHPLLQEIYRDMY
How it was run: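 Enzyme-fragment complementation assay in which ligand-bound PPARalpha translocates and forms an active enzyme that generates chemiluminescence. Cells were plated overnight, exposed to compound for 6 hr at 37 C, and then given detection reagent for 60 min at room temperature.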

Cc1cccc([N+](=O)[O-])c1C
inactive: Potency [1] > 92 µM | Potency [2] > 92 µM | Potency [3] | Potency [4] | activity change, negative = cytotoxicity [5] 1.97% | outcome [6] | outcome [7] | outcome [8] | outcome [9] | outcome [10] | outcome [11] | Potency [12] | Potency [13] | Potency [14] | Potency [15] | Potency [16] | Potency [17] | Potency [18] | outcome [19] | max response [20] 2.79% and -1.9%

CC(=O)OC/C=C(\C)CCC=C(C)C
inactive: Potency [1] > 92 µM | Potency [2] > 92 µM | Potency [3] | Potency [4] | activity change, negative = cytotoxicity [5] 8.38% | outcome [6] | outcome [7] | outcome [8] | outcome [9] | outcome [10] | outcome [11] | Potency [12] | Potency [13] | Potency [14] | Potency [15] | Potency [16] | Potency [17] | Potency [18] | outcome [19] | max response [20] -5.73% and -0.163%

COc1cccc(Cn2c(=O)cnc3cnc(N(C)C)nc32)c1
inactive: Potency [3]

CCO
inactive: Potency [1] > 92 µM | Potency [2] > 92 µM | Potency [3] | Potency [4] | activity change, negative = cytotoxicity [5] -1.16% | outcome [6] | outcome [7] | outcome [8] | outcome [9] | outcome [10] | outcome [11] | Potency [12] | Potency [13] | Potency [14] | Potency [15] | Potency [16] | Potency [17] | Potency [18] | outcome [19] | max response [20] -0.991%

CCCCOCCO
inactive: Potency [1] > 92 µM | Potency [2] > 92 µM | Potency [3] | Potency [4] | activity change, negative = cytotoxicity [5] 1.27% and 8.74% | outcome [6] | outcome [7] | outcome [8] | outcome [9] | outcome [10] | outcome [11] | Potency [12] | Potency [13] | Potency [14] | Potency [15] | Potency [16] | Potency [17] | Potency [18] | outcome [19] | max response [20] -6.41% and -1.42% and -1.76%

Cc1ccccc1C
inactive: Potency [1] > 92 µM | Potency [2] > 92 µM | Potency [4] | activity change, negative = cytotoxicity [5] -15.1% and 9.28% | outcome [6] | outcome [7] | outcome [8] | outcome [9] | outcome [10] | outcome [11] | Potency [12] | Potency [13] | Potency [14] | Potency [15] | Potency [16] | Potency [17] | Potency [18] | outcome [19] | max response [20] 1.03% and -0.383%

O=C(O)c1ccc(O)cc1O
inactive: Potency [1] > 92 µM | Potency [2] > 92 µM | Potency [3] | Potency [4] | activity change, negative = cytotoxicity [5] 5.57% and 9.36% | outcome [6] | outcome [7] | outcome [8] | outcome [9] | outcome [10] | outcome [11] | Potency [12] | Potency [13] | Potency [14] | Potency [15] | Potency [16] | Potency [17] | Potency [18] | outcome [19] | max response [20] -2.85% and -4.3%

CNc1ncncc1-c1ccccc1CN(C)C
inactive: Potency [3]

c1ccccc1
inactive: Potency [1] > 92 µM | Potency [2] > 92 µM | Potency [3] | Potency [4] | activity change, negative = cytotoxicity [5] 7.51% and 0.0243% | outcome [6] | outcome [7] | outcome [8] | outcome [9] | outcome [10] | outcome [11] | Potency [12] | Potency [13] | Potency [14] | Potency [15] | Potency [16] | Potency [17] | Potency [18] | outcome [19] | max response [20] -1.87% [middle of 4 runs]

Cc1c(N=C=O)cccc1N=C=O
inactive: Potency [1] > 92 µM | Potency [2] > 92 µM | Potency [3] | Potency [4] | activity change, negative = cytotoxicity [5] -3.51% | outcome [6] | outcome [7] | outcome [8] | outcome [9] | outcome [10] | outcome [11] | Potency [12] | Potency [13] | Potency [14] | Potency [15] | Potency [16] | Potency [17] | Potency [18] | outcome [19] | max response [20] -4.58% and -0.661%

C1OCOCO1
inactive: Potency [1] > 92 µM | Potency [2] > 92 µM | Potency [3] | Potency [4] | activity change, negative = cytotoxicity [5] -5.36% | outcome [6] | outcome [7] | outcome [8] | outcome [9] | outcome [10] | outcome [11] | Potency [12] | Potency [13] | Potency [14] | Potency [15] | Potency [16] | Potency [17] | Potency [18] | outcome [19] | max response [20] -0.344%

O=C1CCc2ccccc2O1
inactive: Potency [1] > 92 µM | Potency [2] > 92 µM | Potency [3] | Potency [4] | activity change, negative = cytotoxicity [5] 7.71% | outcome [6] | outcome [7] | outcome [8] | outcome [9] | outcome [10] | outcome [11] | Potency [12] | Potency [13] | Potency [14] | Potency [15] | Potency [16] | Potency [17] | Potency [18] | outcome [19] | max response [20] 0.979%

O=C(Nc1ccccc1)c1ccccc1O
inactive: max response [20] -0.0723%

c1ccc(Nc2nc(-c3ccoc3)nc3ccccc23)cc1
inactive: Potency [3]
